Molecules are shown by their SMILES. Among all 380,000 compounds or so, about 4,000 (1.1%) were called active. A call without a number means that no potency is given here. Another 3% or so got no clear call; they are omitted. Calls come from the whole dose curve; as a rule, active = well fitted activation curve with a large enough effect; inconclusive = small, poorly fitted or top-dose-only effect; inactive = no such curve, though single readings can be large or run the other way. Many of the other results were omitted from the sample, so actives are more common in it than they were.
Potency is the fitted concentration of half-maximal effect.

A short description of the test: qHTS Assay to Identify Small Molecule Activators of BRCA1 Expression. Note: nearly all actives have a fitted effect of over 80% in size. As to conditions: MCF7-BRCA1-FFLuc reporter, luminescence, 48 h; series mostly up to 46.1 µM. A digest of the protocol: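 MCF7-BRCA1-FFLuc cells, 2000/well in phenol-red-free MEM, attached 2 h then treated 48 h at 37 C. Luciferase luminescence read 15 min after reagent; normalized to genistein maximum activation (10microM) and DMSO, concentration-response fitted.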
A general note: Quantitative high-throughput screening tests each substance at several concentrations.
With `COc1cc(OC)cc(C(=O)Nc2c(C(=O)Nc3ccc(F)cc3)oc3ccccc23)c1`, the Potency result is “inactive”.
The same measure for `Cc1ccc2c(c1)-c1c(cnn1CC(=O)Nc1ccccc1C#N)CO2`: “inactive”.
Then `CCOC(=O)CNc1nc(Cl)nc(Nc2ccccc2)n1`, with 15.8 µM (active); and `Nc1nonc1C(=O)NCCc1ccccc1`, with “inactive”.
The same measure for `CCOc1ccc(NC(=O)c2ccc(NC(=O)COC(=O)c3ccc(NC(=O)CC#N)cc3)cc2)cc1`: 2.82 µM (active); for `Cc1ccccc1Nc1nn2c(=O)c3ccc(C(=O)NCCc4ccc(Cl)cc4)cc3nc2s1`: “inactive”.
In the case of `COc1ccc(CCn2cc3c(c2-c2ccc(Br)cc2)c(=O)n(C)c(=O)n3C)cc1OC`, the Potency result is “inactive”.
Then `CN(CCOc1ccc(CC2SC(=O)NC2=O)cc1)c1ccccn1` (stereo not drawn), with “inactive”; and `O=C(Nc1ccc2nc(SCC(=O)N3CCc4ccccc43)sc2c1)c1ccccc1F`, with “inactive”.
Then `O=S(=O)(NCCOc1cccc2cccnc12)c1ccc(F)cc1`, with “inactive”; and `COc1cc(C(=O)Nc2ccc(OCc3cc(=O)n4cc(C)sc4n3)cc2)cc(OC)c1OC`, with “inactive”.
As to `Cc1sc2ncnc(N3CCC(C(=O)Nc4nc5ccc(Cl)cc5s4)CC3)c2c1C`, the Potency result is “inactive”.
The same measure for `COc1ccc(S(=O)(=O)n2nc(C)c(S(=O)(=O)N3CCCCCC3)c2C)cc1`: “inactive”.
Then `O=C(Nc1ccc(Cl)cc1)Nc1ccc(Oc2cccnc2)nc1`, with “inactive”; and `Cc1ccc(-c2nc(=N)sn2Cc2ccccc2)cc1`, with “inactive”; and `CCOc1cccc(OCCCOc2cccc3cccnc23)c1`, with “inactive”.
The same measure for `COc1cccc(CNC(=O)C(NS(=O)(=O)c2ccc3nc(C)sc3c2)C(C)C)c1` (stereo not drawn): “inactive”; for `CCOc1ccc(NC(=O)c2ccc(NC(=O)CN3C(=O)C(=O)N(CC(C)C)C3=O)cc2)cc1`: “inactive”.
Turning to `NC(=O)Nc1ccc(/C=C/c2ccnc3ccccc23)cc1`, the Potency result is “inactive”.
Regarding `Oc1ccc(Br)cc1C1C=C(c2ccc3c(c2)OCO3)NC(c2ccc(Cl)cc2)N1` (stereo not drawn), the Potency entry was “inactive”.
Then `CC(=O)c1ccc(NC(=S)NC(=O)CC(C)C)cc1`, with 7.94 µM (active); and `CCC(=O)N1N=C(c2ccc(OC)cc2)CC1c1cn(-c2ccccc2)nc1-c1cccs1` (stereo not drawn), with “inactive”; and `CCCCC(CCCC)c1ccc(C=Nc2ccc(/C=C/c3ccnc4ccccc34)cc2)cc1`, with “inactive”.
In the case of `CN(c1ccc(C(=O)N2CCc3ccccc3C2)cc1)S(C)(=O)=O`, the Potency result is “inactive”.
The same measure for `COc1ccc(COCC(O)CN2CCC(C(N)=O)CC2)cc1` (stereo not drawn): “inactive”; for `COc1cccc(CNCc2c(C(=O)O)n(Cc3ccc(C)cc3)c3cc(C)ccc23)c1OC`: “inactive”; for `COc1ccc2cc(CNc3ccc(OC)c(OC)c3)c(=O)n(CC(=O)Nc3ccccc3F)c2c1`: “inactive”.
Then `SCc1nc2ccc(Cl)cc2[nH]1`, with “inactive”; and `Cc1ccc(/C=N/NC(=S)NC2CCCCC2)o1`, with 4.47 µM (active).
Then `C=CCNC(=O)c1ccccc1SCc1c(C)noc1C`, with “inactive”; and `CCC1=Nc2cc(C(=O)NCC(C)c3ccccc3)ccc2Sc2ccc(C)cc21` (stereo not drawn), with “inactive”.
With `Cc1cc(Cl)ccc1OCCCC(=O)NCc1ccccn1`, the Potency result was “inactive”.
Then `COCn1c(COc2ccccc2)nc2ccccc21`, with 12.6 µM (active); and `NS(=O)(=O)c1ccc(NC(=S)N2CCCC2)cc1`, with “inactive”.
The same measure for `CCN(CCCNC(=O)c1c(C)oc2ncn(CC(C)C)c(=O)c12)Cc1ccccc1`: “inactive”; for `Cc1ccc(NC(=S)NC2CCCC2)cc1`: 10 µM (active); for `Cc1ccc(NC(=O)CSCC(=O)NC2CCCCC2)cc1`: “inactive”.
Then `Cc1ccc(C)c(N2CCN(C(=O)CCc3nc(-c4cccc(C(F)(F)F)c4)no3)CC2)c1`, with “inactive”; and `CC1(C)CC(=O)C=C(c2ccccc2CO)C1=O`, with “inactive”; and `O=C(CCC(=O)c1cccs1)NC1CCCCCC1`, with “inactive”.
`C/C(=N\Nc1cccc(C(=O)O)c1)c1ccc2c(c1)Nc1ccccc1S2`: the Potency was 7.08 µM (active).
With `CC(C)CC(=O)NC(=S)NNC(=O)c1cccc([N+](=O)[O-])c1`, the Potency result was “inactive”.
Then `COc1ccc(Nc2ncnc3sc(C)cc23)cc1`, with 8.91 µM (active); and `COc1ccc2nc(SCC(=O)Nc3c(C)cc(C)cc3C)[nH]c2c1`, with “inactive”; and `Cc1ccc(S(=O)(=O)n2nc(C)c(S(=O)(=O)N3CCCCCC3)c2C)cc1`, with “inactive”.
The same measure for `Cc1ccc(/C=N/NC(=O)Cn2ccc(C(F)(F)F)n2)o1`: “inactive”; for `COc1cc2nc(N3CCCN(C)CC3)nc(NC3CC3)c2cc1OC`: “inactive”.
`O=C(NCCN1CCCC(O)C1)c1cc(COc2c(F)cccc2F)on1` (stereo not drawn): the Potency result is “inactive”.
With `O=C(Nc1cccnc1Cl)c1cc(-c2ccccc2O)on1`, the Potency is 8.91 µM (active).
The same measure for `O=C(CCNC(=O)c1ccccc1)NN=Cc1ccc(Br)o1`: “inactive”; for `Cc1ccnc(NC(=O)c2ccc(NC(=O)c3ccco3)cc2)c1`: 11.2 µM (active).
The same measure for `CC(=O)c1ccc(NC(=O)CCc2nc(-c3ccc(C)cc3)no2)cc1`: “inactive”; for `O=C(CN1CCC(NC(=O)Nc2ccccc2)CC1)Nc1cccc([N+](=O)[O-])c1`: “inactive”; for `Cc1ccc(NC(=O)N2CCC(O)(c3cccnc3)CC2)cc1`: “inactive”.
Then `CCOc1cc(C2c3c(-c4ccc(Br)cc4)n[nH]c3C(=O)N2c2ccc(Cl)cc2)ccc1O` (stereo not drawn), with “inactive”; and `C/C(=N\NC(=S)NC1CCCCC1)c1ccc(C)o1`, with “inactive”; and `COc1ccc(-c2ocnc2C(=O)Nc2ccc3c(c2)CCC3)cc1`, with “inactive”.
Turning to `O=C(NCc1ccccc1Cl)C1CCCO1` (stereo not drawn), the Potency result is “inactive”.
For `O=C(O)CCC(=O)Nc1ccc(N2CCOCC2)cc1`, the Potency result was “inactive”.
The same measure for `CCC(=O)c1c[nH]c(C(=O)NCC2CCCO2)c1` (stereo not drawn): “inactive”; for `CCOc1ccc(OCC)c(NS(=O)(=O)c2ccc3[nH]c(=O)ccc3c2)c1`: “inactive”.
On to `CN(C)CCN(C(=O)C1=COCCO1)c1nc2ccc(Cl)cc2s1`, for which the Potency was 12.6 µM (active).
For `Cc1ccsc1C(=O)NCCc1ccco1`, the Potency was 4.47 µM (active).
The same measure for `Cc1cc(C)c(NC(=O)CCc2c(C)nc3c(c(C)nn3C(C)(C)C)c2C)c(C)c1`: “inactive”.
`O=C(CCCCn1c(=O)c2ccccc2n(CC(=O)Nc2cccc(C(F)(F)F)c2)c1=O)NCc1ccc2c(c1)OCO2`: the Potency entry is “inactive”.
The same measure for `Cc1ccccc1OCCSc1nc2ccc(NC(=O)c3ccco3)cc2s1`: “inactive”.
Then `COc1cc(/C=C2\Oc3ccc(C#Cc4ccc(O)cc4)cc3C2=O)cc(OC)c1`, with “inactive”; and `COc1ccc(Nc2ncc(C(=O)N3CCN(c4ccccc4OC)CC3)c3ccccc23)cc1`, with “inactive”.

(Values after PubChem BioAssay AID624202 (National Center for Advancing Translational Sciences (NCATS), 2012).)
